# Test results taken from the supplement of paper PMC8728848.
# This is one part of a sample in which the strongest signals are shown more often than they occur.
# Legend:
# Assay in all cases: glycan array binding signal (z-score within array); higher = stronger binding
# Conditions in all cases: glycan notation: IUPAC condensed, linker removed
# [1] = target: Fuc(a1-2)Gal(b1-3)GlcNAc
# Outline: (§1)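 Glycan array data were curated from 3228 arrays in the Consortium for Functional Glycomics database and kept only where the protein sequence was available. Glycan names were converted to IUPAC-condensed notation, and columns mapping to the same glycan were averaged. The binding signal is a within-array Z-score, averaged across arrays of the same protein sequence at different concentrations or buffers and across linkers. Negative Z-scores can be read as non-binding.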
# [2] = target: Fuc(a1-2)Gal(b1-3)GlcNAc(b1-3)Gal(b1-4)Glc
# Outline: as §1
# [3] = target: Fuc(a1-2)Gal(b1-3)GlcNAc(b1-3)[Gal(b1-4)GlcNAc(b1-6)]Gal(b1-4)Glc
# Outline: as §1
# [4] = target: Fuc(a1-2)Gal(b1-3)[Fuc(a1-4)]GlcNAc(b1-2)Man(a1-3)[Fuc(a1-2)Gal(b1-3)[Fuc(a1-4)]GlcNAc(b1-2)Man(a1-6)]Man(b1-4)GlcNAc(b1-4)[Fuc(a1-6)]GlcNAc(b1-4)[Fuc(a1-6)]GlcNAc
# Outline: as §1
# [5] = target: Fuc(a1-2)Gal(b1-3)[Fuc(a1-4)]GlcNAc(b1-3)[Fuc(a1-3)[Gal(b1-4)]GlcNAc(b1-6)]Gal(b1-4)Glc
# Outline: as §1
# [6] = target: Fuc(a1-2)Gal(b1-4)Glc6S
# Outline: as §1
# [7] = target: Fuc(a1-2)[Gal(a1-3)]Gal(b1-4)GlcNAc
# Outline: as §1
# [8] = target: Fuc(a1-2)[Gal(a1-3)]Gal(b1-4)[Fuc(a1-3)]GlcNAc
# Outline: as §1
# [9] = target: Fuc(a1-2)[GalNAc(a1-3)]Gal(b1-3)GlcNAc(b1-6)GalNAc
# Outline: as §1
# [10] = target: Fuc(a1-2)[GalNAc(a1-3)]Gal(b1-4)GlcNAc(b1-2)Man(a1-3)[Fuc(a1-2)[GalNAc(a1-3)]Gal(b1-4)GlcNAc(b1-2)Man(a1-6)]Man(b1-4)GlcNAc(b1-4)[Fuc(a1-6)]GlcNAc
# Outline: as §1
# [11] = target: Fuc(a1-2)[GalNAc(a1-3)]Gal(b1-4)GlcNAc(b1-3)Gal(b1-4)GlcNAc
# Outline: as §1
# [12] = target: Fuc(a1-3)[Gal3S(b1-4)]GlcNAc6S
# Outline: as §1
# [13] = target: Gal(a1-3)Gal(b1-3)[Fuc(a1-4)]GlcNAc(b1-2)Man(a1-3)[Gal(a1-3)Gal(b1-3)[Fuc(a1-4)]GlcNAc(b1-2)Man(a1-6)]Man(b1-4)GlcNAc(b1-4)GlcNAc
# Outline: as §1
# [14] = target: Gal(b1-3)GlcNAc(b1-2)Man
# Outline: as §1
# [15] = target: Gal(b1-3)GlcNAc(b1-2)Man(a1-3)[GlcNAc(b1-4)][Gal(b1-3)GlcNAc(b1-2)Man(a1-6)]Man(b1-4)GlcNAc(b1-4)GlcNAc
# Outline: as §1
# [16] = target: Gal(b1-3)GlcNAc(b1-3)Gal(b1-4)GlcNAc(b1-2)Man(a1-3)[Gal(b1-3)GlcNAc(b1-3)Gal(b1-4)GlcNAc(b1-2)Man(a1-6)]Man(b1-4)GlcNAc(b1-4)GlcNAc
# Outline: as §1
# [17] = target: Gal(b1-3)GlcNAc(b1-3)Gal(b1-4)GlcNAc(b1-2)[Gal(b1-3)GlcNAc(b1-3)Gal(b1-4)GlcNAc(b1-6)]Man(a1-6)[Gal(b1-3)GlcNAc(b1-3)Gal(b1-4)GlcNAc(b1-2)Man(a1-3)]Man(b1-4)GlcNAc(b1-4)[Fuc(a1-6)]GlcNAc
# Outline: as §1
# [18] = target: Gal(b1-3)GlcNAc(b1-3)Gal(b1-4)GlcNAc(b1-3)Gal(b1-4)GlcNAc(b1-2)[Gal(b1-3)GlcNAc(b1-3)Gal(b1-4)GlcNAc(b1-3)Gal(b1-4)GlcNAc(b1-6)]Man(a1-6)[Gal(b1-3)GlcNAc(b1-3)Gal(b1-4)GlcNAc(b1-3)Gal(b1-4)GlcNAc(b1-2)Man(a1-3)]Man(b1-4)GlcNAc(b1-4)[Fuc(a1-6)]GlcNAc
# Outline: as §1
# [19] = target: Gal(b1-3)GlcNAc(b1-3)Gal(b1-4)[Fuc(a1-3)]GlcNAc(b1-6)[Gal(b1-3)GlcNAc(b1-3)]Gal(b1-4)Glc
# Outline: as §1
# [20] = target: Gal(b1-4)GlcNAc(b1-2)Man(a1-3)[GlcNAc(b1-4)][Gal(b1-4)GlcNAc(b1-2)Man(a1-6)]Man(b1-4)GlcNAc(b1-4)GlcNAc
# Outline: as §1
# [21] = target: Gal(b1-4)GlcNAc(b1-3)Gal(b1-4)GlcNAc(b1-3)Gal(b1-4)GlcNAc(b1-2)Man(a1-3)[Gal(b1-4)GlcNAc(b1-3)Gal(b1-4)GlcNAc(b1-3)Gal(b1-4)GlcNAc(b1-2)Man(a1-6)]Man(b1-4)GlcNAc(b1-4)[Fuc(a1-6)]GlcNAc
# Outline: as §1
# [22] = target: Gal(b1-4)GlcNAc(b1-3)Gal(b1-4)GlcNAc(b1-3)Gal(b1-4)GlcNAc(b1-2)[Gal(b1-4)GlcNAc(b1-3)Gal(b1-4)GlcNAc(b1-3)Gal(b1-4)GlcNAc(b1-6)]Man(a1-6)[Gal(b1-4)GlcNAc(b1-3)Gal(b1-4)GlcNAc(b1-3)Gal(b1-4)GlcNAc(b1-2)Man(a1-3)]Man(b1-4)GlcNAc(b1-4)[Fuc(a1-6)]GlcNAc
# Outline: as §1
# [23] = target: Gal(b1-4)GlcNAc(b1-3)Gal(b1-4)GlcNAc(b1-3)Gal(b1-4)GlcNAc(b1-3)Gal(b1-4)GlcNAc(b1-3)Gal(b1-4)GlcNAc(b1-2)Man(a1-3)[Gal(b1-4)GlcNAc(b1-3)Gal(b1-4)GlcNAc(b1-3)Gal(b1-4)GlcNAc(b1-3)Gal(b1-4)GlcNAc(b1-3)Gal(b1-4)GlcNAc(b1-2)Man(a1-6)]Man(b1-4)GlcNAc(b1-4)[Fuc(a1-6)]GlcNAc
# Outline: as §1
# [24] = target: Gal(b1-4)GlcNAc(b1-3)Gal(b1-4)GlcNAc(b1-3)GalNAc
# Outline: as §1
# [25] = target: Gal(b1-6)Gal
# Outline: as §1
# [26] = target: Gal3S(b1-3)[Fuc(a1-4)]GlcNAc
# Outline: as §1
# [27] = target: Gal6S(b1-3)GlcNAc
# Outline: as §1
# [28] = target: Gal6S(b1-4)Glc6S
# Outline: as §1
# [29] = target: GalNAc3S(b1-4)GlcNAc3S
# Outline: as §1
# [30] = target: GlcNAc(a1-3)Gal(b1-4)GlcNAc
# Outline: as §1
# [31] = target: GlcNAc(a1-4)Gal(b1-4)GalNAc
# Outline: as §1
# [32] = target: GlcNAc(a1-4)Gal(b1-4)GlcNAc(b1-3)Gal(b1-4)GlcNAc
# Outline: as §1
# [33] = target: GlcNAc(b1-3)Gal(b1-4)GlcNAc(b1-3)[GlcNAc(b1-3)Gal(b1-4)GlcNAc(b1-3)]GalNAc
# Outline: as §1
# [34] = target: GlcNAc(b1-4)GlcNAc(b1-4)GlcNAc(b1-4)GlcNAc(b1-4)GlcNAc
# Outline: as §1
# [35] = target: Kdn(a2-6)Gal(b1-4)GlcNAc
# Outline: as §1
# [36] = target: Man(a1-2)Man(a1-3)[Man(a1-2)Man(a1-6)]Man(a1-6)[Man(a1-2)Man(a1-2)Man(a1-3)]Man
# Outline: as §1
# [37] = target: Neu5Ac(a2-3)Gal(b1-3)[GlcNAc(b1-6)]GalNAc
# Outline: as §1
# [38] = target: Neu5Ac(a2-3)Gal(b1-3)[Neu5Ac(a2-6)]GlcNAc(b1-3)[Fuc(a1-3)[Gal(b1-4)]GlcNAc(b1-6)]Gal(b1-4)Glc
# Outline: as §1
# [39] = target: Neu5Ac(a2-3)Gal(b1-4)GlcNAc
# Outline: as §1
# [40] = target: Neu5Ac(a2-3)Gal(b1-4)GlcNAc(b1-6)[Neu5Ac(a2-3)Gal(b1-3)]GalNAc
# Outline: as §1
# [41] = target: Neu5Ac(a2-3)Gal(b1-4)[Fuc(a1-3)]GlcNAc(b1-6)[Gal(b1-3)]GalNAc
# Outline: as §1
# [42] = target: Neu5Ac(a2-6)Gal(b1-4)GlcNAc
# Outline: as §1
# [43] = target: Neu5Ac(a2-6)Gal(b1-4)GlcNAc(b1-2)Man(a1-3)[Man(a1-6)]Man(b1-4)GlcNAc(b1-4)GlcNAc
# Outline: as §1
# [44] = target: Neu5Ac(a2-6)Gal(b1-4)GlcNAc(b1-3)Gal(b1-4)[Fuc(a1-3)]GlcNAc(b1-3)Gal(b1-4)[Fuc(a1-3)]GlcNAc
# Outline: as §1
# [45] = target: Neu5Ac(a2-6)Gal(b1-4)GlcNAc6S
# Outline: as §1
# [46] = target: Neu5Ac(a2-6)GlcNAc(b1-4)GlcNAc(b1-4)GlcNAc
# Outline: as §1
# [47] = target: Neu5Ac(a2-8)Neu5Ac(a2-8)Neu5Ac
# Outline: as §1
binder,measurement,setting,value
CpGal16 (Clavelina picta) (protein) MAKMITNYVGKRIECIMVATDMMSTVFSLASATGDLPFYINFRQRENSIVMNTRVHGKWQYEKSQSSGGMNFYEPFRLVVEVRPSVFKVTVSTMGEEDGITFNLQYSQITIKPDEIVAMHLGYCNLRSELLVTDL,glycan array binding signal (z-score),[1],2.93
same,glycan array binding signal (z-score),[2],3.11
same,glycan array binding signal (z-score),[3],2.79
same,glycan array binding signal (z-score),[4],-0.402
same,glycan array binding signal (z-score),[5],-0.394
same,glycan array binding signal (z-score),[6],3.43
same,glycan array binding signal (z-score),[7],-0.113
same,glycan array binding signal (z-score),[8],-0.434
same,glycan array binding signal (z-score),[9],3.13
same,glycan array binding signal (z-score),[10],0.044
same,glycan array binding signal (z-score),[11],2.86
same,glycan array binding signal (z-score),[12],-0.265
same,glycan array binding signal (z-score),[13],-0.202
same,glycan array binding signal (z-score),[14],0.015
same,glycan array binding signal (z-score),[15],2.87
same,glycan array binding signal (z-score),[16],3.83
same,glycan array binding signal (z-score),[17],3.99
same,glycan array binding signal (z-score),[18],4.48
same,glycan array binding signal (z-score),[19],3.33
same,glycan array binding signal (z-score),[20],-0.358
same,glycan array binding signal (z-score),[21],0.953
same,glycan array binding signal (z-score),[22],1.44
same,glycan array binding signal (z-score),[23],1.28
same,glycan array binding signal (z-score),[24],-0.168
same,glycan array binding signal (z-score),[25],-0.407
same,glycan array binding signal (z-score),[26],-0.266
same,glycan array binding signal (z-score),[27],-0.282
same,glycan array binding signal (z-score),[28],-0.12
same,glycan array binding signal (z-score),[29],0.397
same,glycan array binding signal (z-score),[30],-0.249
same,glycan array binding signal (z-score),[31],-0.312
same,glycan array binding signal (z-score),[32],-0.32
same,glycan array binding signal (z-score),[33],-0.168
same,glycan array binding signal (z-score),[34],-0.348
same,glycan array binding signal (z-score),[35],-0.352
same,glycan array binding signal (z-score),[36],-0.232
same,glycan array binding signal (z-score),[37],-0.388
same,glycan array binding signal (z-score),[38],-0.357
same,glycan array binding signal (z-score),[39],-0.378
same,glycan array binding signal (z-score),[40],-0.324
same,glycan array binding signal (z-score),[41],0.134
same,glycan array binding signal (z-score),[42],-0.456
same,glycan array binding signal (z-score),[43],-0.395
same,glycan array binding signal (z-score),[44],-0.419
same,glycan array binding signal (z-score),[45],-0.303
same,glycan array binding signal (z-score),[46],-0.261
same,glycan array binding signal (z-score),[47],-0.39
